Here are results for six compounds from PubChem BioAssay.

By AC50 is commonly meant the midpoint of the concentration-response curve, whichever way the signal moves. By IC50 is commonly meant the concentration that inhibits the measured activity by half. In general, viability refers to a read-out of living cells in per cent, often relative to untreated cells.

Assay [1] in a line: viability loss in pontine glioma line – cell-based, SU-DIPG-XVII, MIPE5.0, CellTiter-Glo, qHTS, dose response (AID 1347060; cut-off not given, nearly all actives have AC50 up to about 26 µM;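 for AC50: cells exposed to compound for 48 hours before viability readout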). The note with it: CellTiter-Glo ATP luminescence. A general note: In ATP-based viability assays light output follows the ATP content of the culture.
The nature of assay [2]: viability loss in pontine glioma line – cell-based, SU-DIPG-XIII, MIPE5.0, CellTiter-Glo, qHTS, dose response (AID 1347064; cut-off not given, nearly all actives have AC50 up to about 23 µM;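 for AC50: cells exposed to compound for 48 hours before the viability read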). The conditions noted are these: CellTiter-Glo ATP luminescence.
Assay [3] in a line: viability loss in pontine glioma line – cell-based, SU-DIPG-XXV, MIPE5.0, CellTiter-Glo, qHTS, dose response (AID 1347065; cut-off not given, nearly all actives have AC50 up to about 26 µM;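 note: cells exposed to compound for 48 hours before ATP readout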). The note with it: CellTiter-Glo ATP luminescence.
Assay [4] is described as follows: JHH-DIPG-1 glioma cell viability, MIPE5.0 library, CellTiter-Glo luminescence, qHTS (AID 1347067; cut-off not given, nearly all actives have AC50 up to about 26 µM;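 note: cells exposed to compound for 48 hours before readout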). The conditions noted are these: JHH-DIPG-1 glioma viability, CellTiter-Glo ATP luminescence.
The nature of assay [5]: growth inhibition of DIPG cells – cell-based, MIPE5.0 library, qHTS (AID 1347068; cut-off not given, nearly all actives have IC50 up to about 30 µM;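 for IC50: cells exposed to compound for 48 hours before viability readout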). The conditions noted are these: SU-DIPG-XXV viability. Background: Quantitative high-throughput screening tests each substance at several concentrations.
Assay [6] in a line: viability loss with induced miR-34 in A549 – imaging, A549 dox-inducible miR-34, nuclei and caspase counts, primary screen (AID 1347080;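 active = compounds whose cell count with miR-34 switched on is under 0.7 times the count with it off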). The conditions noted are these: A549 miR-34 inducible, Hoechst nuclei count, 48 h.
Assay [7] in a line: MELAS cybrid and Rieske KO viability enhancers – cell-based, MELAS cybrids, Rieske KO mouse fibroblasts, CellTiter-Glo, primary screen (AID 1508586;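 active = mean z-score across replicates of 1.96 or higher in either the MELAS or the Rieske mutant cell line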;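 note: z relative to plate mean and SD of compound and empty wells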). The note with it: low glucose.
Assay [8] is described as follows: drug combination growth inhibition, ovarian cancer – cell-based, oncology-focused library, rucaparib conditional, profiling panel (AID 1508598). The note with it: patient-derived ovarian cancer cells, CellTiter-Glo viability, 144 h, stronger effect = lower value.
The mark [9] stands for this setting: stronger effect = lower value, cell number ratio, induced over uninduced.
Setting [10] is: measured here: relative caspase fold change +Dox/-Dox.
[11] abbreviates: measured here: total cells with miR-34 induction, stronger effect = lower value.
Where [12] appears, read: measured here: total cells without miR-34 induction.
[13] abbreviates: MELAS cybrid survival, CellTiter-Glo 48 h, stronger effect = higher value.
The mark [14] stands for this setting: Rieske KO mouse fibroblast survival, CellTiter-Glo 72 h.

Molecules are shown by their SMILES. Results filed as inconclusive are left out. Calls of active or inactive are those of the source.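 Rule for the calls, unless noted: active = normalized viability below 100% at a tested concentration; inactive = the rest.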

On to `C=CC(=O)Nc1cc(Nc2nccc(-c3cn(C)c4ccccc34)n2)c(OC)cc1N(C)CCN(C)C`, for which the AC50 was 2950 nM (active) in assay [1], 7420 nM (active) in assay [2], 3720 nM (active) in assay [3] and 2630 nM (active) in assay [4]. For the same compound, the IC50 in assay [5] is 9340 nM (active). Also, the fold change in assay [6] (setting [9]) is 0.975 (inactive); in assay [6] (setting [10]), 0.432. The results for the cell count in assay [6] (setting [11]) and in assay [6] (setting [12]) were 2760 and 2830, respectively. Moreover, the z-score in assay [7] (setting [13]) was -0.292 (inactive); in assay [7] (setting [14]), 1.23. The viability in assay [8] (at 0.000305 µM, OCI-C5x cells, with rucaparib 10 µM, 100% = cells with rucaparib alone) was 110% (inactive); in assay [8] (at 0.000305 µM, OCI-C5x cells, without rucaparib), 114% (inactive); in assay [8] (at 0.000305 µM, OCI-P5x cells, with rucaparib 20 µM, 100% = cells with rucaparib alone), 95.5% (active); in assay [8] (at 0.000305 µM, OCI-P5x cells, without rucaparib), 94.3% (active); in assay [8] (at 0.00122 µM, OCI-C5x cells, with rucaparib 10 µM, 100% = cells with rucaparib alone), 106% (inactive); in assay [8] (at 0.00122 µM, OCI-C5x cells, without rucaparib) it was 108% (inactive). The viability was 103% (inactive) in assay [8] (at 0.00122 µM, OCI-P5x cells, with rucaparib 20 µM, 100% = cells with rucaparib alone); 103% (inactive) in assay [8] (at 0.00122 µM, OCI-P5x cells, without rucaparib); 120% (inactive) in assay [8] (at 0.00488 µM, OCI-C5x cells, with rucaparib 10 µM, 100% = cells with rucaparib alone); 120% (inactive) in assay [8] (at 0.00488 µM, OCI-C5x cells, without rucaparib); 103% (inactive) in assay [8] (at 0.00488 µM, OCI-P5x cells, with rucaparib 20 µM, 100% = cells with rucaparib alone); 106% (inactive) in assay [8] (at 0.00488 µM, OCI-P5x cells, without rucaparib). For the same compound, the viability in assay [8] (at 0.0195 µM, OCI-C5x cells, with rucaparib 10 µM, 100% = cells with rucaparib alone) was 127% (inactive); in assay [8] (at 0.0195 µM, OCI-C5x cells, without rucaparib) it was 118% (inactive); in assay [8] (at 0.0195 µM, OCI-P5x cells, with rucaparib 20 µM, 100% = cells with rucaparib alone) it was 108% (inactive); in assay [8] (at 0.0195 µM, OCI-P5x cells, without rucaparib) it was 106% (inactive); in assay [8] (at 0.0781 µM, OCI-C5x cells, with rucaparib 10 µM, 100% = cells with rucaparib alone) it was 133% (inactive); in assay [8] (at 0.0781 µM, OCI-C5x cells, without rucaparib), 132% (inactive). For the same compound, the viability in assay [8] (at 0.0781 µM, OCI-P5x cells, with rucaparib 20 µM, 100% = cells with rucaparib alone) is 105% (inactive); in assay [8] (at 0.0781 µM, OCI-P5x cells, without rucaparib) it was 107% (inactive); in assay [8] (at 0.313 µM, OCI-C5x cells, with rucaparib 10 µM, 100% = cells with rucaparib alone), 158% (inactive); in assay [8] (at 0.313 µM, OCI-C5x cells, without rucaparib), 170% (inactive); in assay [8] (at 0.313 µM, OCI-P5x cells, with rucaparib 20 µM, 100% = cells with rucaparib alone), 108% (inactive); in assay [8] (at 0.313 µM, OCI-P5x cells, without rucaparib), 108% (inactive). Besides, the viability was 147% (inactive) in assay [8] (at 1.25 µM, OCI-C5x cells, with rucaparib 10 µM, 100% = cells with rucaparib alone); 173% (inactive) in assay [8] (at 1.25 µM, OCI-C5x cells, without rucaparib); 91.6% (active) in assay [8] (at 1.25 µM, OCI-P5x cells, with rucaparib 20 µM, 100% = cells with rucaparib alone); 91.7% (active) in assay [8] (at 1.25 µM, OCI-P5x cells, without rucaparib); 2.67% (active) in assay [8] (at 5 µM, OCI-C5x cells, with rucaparib 10 µM, 100% = cells with rucaparib alone); 3.48% (active) in assay [8] (at 5 µM, OCI-C5x cells, without rucaparib). For the same compound, the viability is 8.99% (active) in assay [8] (at 5 µM, OCI-P5x cells, with rucaparib 20 µM, 100% = cells with rucaparib alone) and 78.5% (active) in assay [8] (at 5 µM, OCI-P5x cells, without rucaparib).

On to `COc1cccc(-c2cc(F)ccc2C2Cc3nc(N)nc(C)c3C(=O)N2)n1` (configuration not stated), for which the AC50 was 29.5 nM (active) in assay [1], 41.7 nM (active) in assay [2], 29.5 nM (active) in assay [3] and 37.2 nM (active) in assay [4]. Further, the IC50 in assay [5] was 74.2 nM (active). Further, the fold change is 0.968 (inactive) in assay [6] (setting [9]) and 0.335 in assay [6] (setting [10]). Besides, the results for the cell count in assay [6] (setting [11]) and in assay [6] (setting [12]) were 2200 and 2270, respectively. Moreover, the figures for the z-score in assay [7] (setting [13]) and in assay [7] (setting [14]) were 2.51 (active) and -1.33, respectively.

For the compound `CC(C)C(=O)OCC(=O)[C@@]12O[C@H](C3CCCCC3)O[C@@H]1C[C@H]1[C@@H]3CCC4=CC(=O)C=C[C@]4(C)[C@H]3[C@@H](O)C[C@@]12C`, the AC50 in assay [1] is 13200 nM (active); in assay [2], 13200 nM (active); in assay [3], 8330 nM (active); in assay [4], 2950 nM (active). The IC50 in assay [5] was 14800 nM (active). Further, the z-score in assay [7] (setting [13]) is -0.376 (inactive); in assay [7] (setting [14]) it was 1.73.

Regarding `CN(CCOc1ccc(C[C@H](Nc2ccccc2C(=O)c2ccccc2)C(=O)O)cc1)c1ccccn1`, the compound was classed as inactive in assay [1], in assay [2], in assay [3], in assay [4] and in assay [5].

As for `Cc1ccc(C(=O)Nc2ccc(CN3CCN(C)CC3)c(C(F)(F)F)c2)cc1C#Cc1cnc2[nH]ncc2c1`, the AC50 was 41.7 nM (active) in assay [1], 11.8 nM (active) in assay [2], 26.3 nM (active) in assay [3] and 468 nM (active) in assay [4]. For the same compound, the IC50 in assay [5] is 332 nM (active). For the same compound, the fold change in assay [6] (setting [9]) was 0.928 (inactive); in assay [6] (setting [10]) it was 0.675. The figures for the cell count in assay [6] (setting [11]) and in assay [6] (setting [12]) were 506 and 546, respectively. Further, the z-score in assay [7] (setting [13]) was 0.831 (inactive); in assay [7] (setting [14]) it was -6.34.

With `c1ccc2c(-c3cnn4cc(-c5ccc(N6CCNCC6)cc5)cnc34)ccnc2c1`, the AC50 is 3320 nM (active) in assay [1], 5250 nM (active) in assay [2], 2630 nM (active) in assay [3] and 2630 nM (active) in assay [4]. For the same compound, the IC50 in assay [5] was 5900 nM (active).
